The results in this text go back to the emibetuzumab library of Makowski et al. (2022).

The other results are listed elsewhere or left out. How many sequences the whole screen found active is unknown.

The chains are these.
B1: VH:VL chains; a variant is named by its letters at X, in order (parent)
chain 1: QVQLVQSGAEVKKPGASVKVSCKASGYTFTDYXMHWVRQAPGQGLEWMGXVNPNXXXTTYNQKFEGRVTMTTDTSTSTAYMELRSLRSDDTAVYYCARXNXLDXWGQGTTVTVSS
chain 2: DIQMTQSPSSLSASVGDRVTITCSVSSSVSSIYLHWYQQKPGKAPKLLIYSTSNLASGVPSRFSGSGSGTDFTLTISSLQPEDFATYYCQVYSGYPLTFGGGTKVEIK

Variants of B1 are the subject of this assay. The assay can be described thus: yeast display scFab, FACS + sequencing. Conditions: with MET. The gist of the method:
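A heavy-chain CDR mutant scFab library on yeast was enriched magnetically with HGFR-Fc-coated Protein A beads for two rounds and then by FACS after labelling with 1 nM HGFR-Fc and anti-Myc in PBSB with 1% milk for 3 h at room temperature, gating the top 50% antigen-positive cells. Antigen binding was judged positive if a sequence turned up in both antigen-positive deep-sequencing samples and negative if it turned up only in the input.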
In the case of AEERASAF, the antigen binding call is recorded as “no binding”. For VAGTGAVV, the antigen binding call is “no binding”. Next, VAEKGDLS: “no binding”; VTTKSDLA: “no binding”. The result for SAGKDDLA reads “no binding”; that for DEGGTDVY, “no binding”; that for YTARGVSF, “no binding”. On to YRARGSVF, for which the antigen binding call is on record as “binds”. Next, YRARGSLF: “binds”; FGAATDGV: “no binding”. Consider DTREGDGA, for which the antigen binding call is on record as “no binding”. Take FAGRDAVV: the antigen binding call is reported as “no binding”.

For the variant DGGKNAGD, the antigen binding call was “no binding”. Turning to FKRRDSVY, the antigen binding call is recorded as “no binding”. The result for YKKESDSY reads “no binding”; that for VERGGDSY, “no binding”; that for FKARDSSA, “no binding”.

In the case of DARGGSSY, the antigen binding call was “no binding”. In the case of FKRGSSSY, the antigen binding call is “binds”. For YKRGSSSY, the antigen binding call is listed as “binds”. In the case of YKRGGSSY, the antigen binding call is on record as “binds”. Next, YERRDVLY: “no binding”; YRTEDVGA: “no binding”; YEKGGDGA: “no binding”. Take YREGGDGA: the antigen binding call is “no binding”. With YARRDVGA, the antigen binding call is on record as “no binding”. Next, YRRGSVGA: “binds”; YRRGGVGA: “binds”; YRRGGDGA: “binds”. The result for YRKKSVGA reads “no binding”; that for AGGENDGD, “no binding”. Regarding SGTKGYWD, the antigen binding call was “no binding”. Next, DTKAAAGD: “no binding”; VEGGGDGV: “no binding”.

DAGGASSV: the antigen binding call is on record as “no binding”. The result for YRGRSSSV reads “binds”; that for ARGRSDAV, “no binding”. Consider YRGRSASV, for which the antigen binding call is recorded as “binds”. The result for YTGTSSSV reads “no binding”; that for FARETFGV, “no binding”; that for VETEGDWY, “no binding”.

As for YREEGDGV, the antigen binding call is recorded as “no binding”.

Take YRRRGSGV: the antigen binding call was “binds”. Regarding YRRRGASV, the antigen binding call is “binds”.

For YGRRGFSV, the antigen binding call is “no binding”. Next, YRRRGDGV: “binds”; YARRGSGV: “no binding”; YRRRGVGV: “binds”. In the case of VETRSDVA, the antigen binding call was “no binding”. Take VTGTSDLY: the antigen binding call is on record as “no binding”. Next, VTAGDDVY: “no binding”. On to DAGRGDGF, for which the antigen binding call is on record as “no binding”. The result for DAGGAAGV reads “no binding”. Turning to DARRGAGV, the antigen binding call is “binds”.

Consider YKRRDFGV, for which the antigen binding call is “no binding”.

For the variant YATGGYAV, the antigen binding call is given as “no binding”. For DATGGYAV, the antigen binding call is listed as “binds”.

In the case of VATGGYAV, the antigen binding call is given as “no binding”.

Turning to DAAGAAGV, the antigen binding call was “no binding”. As for YRRRGFGV, the antigen binding call is recorded as “binds”. Consider YRRRGAGV, for which the antigen binding call was “binds”. As for VTGTGAVV, the antigen binding call is listed as “no binding”. Take VEGTNDVV: the antigen binding call is listed as “no binding”. Next, YKRGGAAA: “binds”; VKRGSAAV: “binds”. Consider VKRGSAAA, for which the antigen binding call was “binds”.

Consider VKGRAAVA, for which the antigen binding call is recorded as “no binding”.

As for YKRGSAAA, the antigen binding call is reported as “binds”. Next, DKEGGAAA: “no binding”; YARADAAA: “no binding”. On to FKRKAAAA, for which the antigen binding call is recorded as “no binding”. For the variant YTRAGAAA, the antigen binding call is “no binding”.

As for AKRGSAAV, the antigen binding call is “no binding”. Turning to VTTKSAAV, the antigen binding call was “no binding”. The result for DAGTGDGV reads “no binding”; that for DEGRGDGV, “no binding”; that for VTGESAAV, “no binding”. On to DEARSDGA, for which the antigen binding call was “no binding”. The result for FRREGSSD reads “no binding”; that for FRTRGSSD, “binds”; that for YRRRGYSD, “no binding”. Next, FRRRGSSD: “binds”. Regarding YRRRGSSD, the antigen binding call is on record as “binds”.

For YRRRGASD, the antigen binding call is “binds”. As to YAGTGDLV, the antigen binding call is “no binding”.

As to YRTRSSGA, the antigen binding call is “binds”. The result for VRTRSFGA reads “no binding”; that for YRTRSAGA, “binds”.

As for DETRSAGA, the antigen binding call is “no binding”. With SGRGNDAV, the antigen binding call was “no binding”. As to YRRGGAAV, the antigen binding call is given as “binds”.

As to ARRGAYGV, the antigen binding call is “no binding”. As for YRKGGAAV, the antigen binding call is “binds”. As for YRRGAAAV, the antigen binding call is given as “binds”. In the case of YARAGYAV, the antigen binding call is on record as “no binding”.

Regarding YRTRGYAV, the antigen binding call is recorded as “no binding”. The result for YTRGADGV reads “no binding”; that for YRRGGYAV, “binds”; that for DARGGAAV, “no binding”. On to AEGTSAVF, for which the antigen binding call is reported as “no binding”. Next, DAGGGDGA: “no binding”. With AARADFGV, the antigen binding call is “no binding”. The result for ATTKSDGA reads “no binding”; that for VATRGFWD, “no binding”. For the variant VRTRGSWD, the antigen binding call is on record as “binds”. The result for YRTRGSWD reads “binds”; that for DATRSSWD, “no binding”. In the case of YRTRSSWD, the antigen binding call is “binds”. For the variant DRGKNDGD, the antigen binding call is on record as “no binding”.

Consider DKEGGDGA, for which the antigen binding call was “no binding”. On to DREGDAVA, for which the antigen binding call is “no binding”.

As for YRRRSAVA, the antigen binding call is given as “binds”. Next, DREEGAGA: “no binding”. For YRRRSAGA, the antigen binding call was “binds”. Next, VTGGDDGA: “no binding”; VEGADAVA chain 1 G106S: “no binding”; AGGGNSGV: “no binding”. As for SKGRSSWS, the antigen binding call is “no binding”. Next, VKGRASWS: “no binding”. Next, YKGRGSWS: “binds”; VKGKSSWS: “no binding”. Next, VKGRGSWS: “binds”; VKGGAAVY: “no binding”. In the case of YKGTDAWY, the antigen binding call is recorded as “no binding”. Next, YKGEDDVY: “no binding”; YKGGSDVY: “binds”; VKGTDAWY: “no binding”. Take YKGGSAGY: the antigen binding call is listed as “binds”. Next, YKGGSAWY: “binds”; YEGGGDVY: “no binding”. Regarding DEKEGDAA, the antigen binding call is reported as “no binding”. Next, YRGGAAWY: “binds”. Regarding YEGGADVD, the antigen binding call is listed as “no binding”. The result for YRGGAAWD reads “binds”; that for YAGGAYLY, “no binding”. In the case of YRARGDLD, the antigen binding call was “binds”. Next, YTGTSDLD: “no binding”. As to YRRRGFGD, the antigen binding call is “no binding”. Take YRRRGFVD: the antigen binding call is reported as “binds”. Next, YRRRGSVD: “binds”; YRRRGSLD: “binds”; DGARNSGV: “no binding”.

Regarding FAGRAAWA, the antigen binding call was “no binding”. Turning to SETTDDVA, the antigen binding call is recorded as “no binding”.

As to AGGGNDVY, the antigen binding call was “no binding”.

Regarding YRRRGAVD, the antigen binding call is given as “binds”. Turning to YARRGSLD, the antigen binding call is reported as “binds”. As for DARRGSGD, the antigen binding call is “no binding”. In the case of YRRRSSVD, the antigen binding call is “binds”. As to YRRRGDVD, the antigen binding call is given as “binds”. The result for YRRRGYVD reads “no binding”; that for YTERGDVD, “no binding”.

Take YARADSLD: the antigen binding call is listed as “no binding”. Turning to SEGTGDWV, the antigen binding call is reported as “no binding”. For the variant VEEEGDSA, the antigen binding call is recorded as “no binding”. Regarding VETEGDVA, the antigen binding call was “no binding”.

On to YRRRGDLD, for which the antigen binding call was “binds”. The result for YRREGSLD reads “binds”; that for YRRRGSWD, “binds”.

As for AEARSDGA, the antigen binding call is “no binding”. The result for SEGRGAWY reads “binds”; that for SEGRGDVY, “no binding”.

AEGRGAVY: the antigen binding call is “no binding”.

SRGRGAWY: the antigen binding call was “binds”. The result for VETGNDGV reads “no binding”; that for ATRGADAV, “no binding”; that for YRGGGVVD, “binds”. The result for YAGTGVVD reads “no binding”.

As to YREGDFVD, the antigen binding call is on record as “no binding”.

YRGRGFVD: the antigen binding call is “binds”. Next, YRGRDFVD: “no binding”; YAGRGVVD: “no binding”; YRGRGVVD: “binds”. Regarding VTGGDSWF, the antigen binding call was “no binding”. Consider AGTRSFGY, for which the antigen binding call is recorded as “no binding”.

Consider FRAGGSVD, for which the antigen binding call was “binds”. Take FRAGGAVD: the antigen binding call is reported as “binds”. The result for FTEEGAVD reads “no binding”.

Turning to FRATSAVD, the antigen binding call was “no binding”. On to VTTKSSVA, for which the antigen binding call is “no binding”. In the case of DKAGGDGS, the antigen binding call was “no binding”. On to VKAGDSGA, for which the antigen binding call is on record as “no binding”.

For the variant VKKTGSGA, the antigen binding call was “no binding”. With VKARGSGA, the antigen binding call is “binds”. Next, VKARGSVA: “binds”.

With YKAGGSAS, the antigen binding call is on record as “binds”. On to YKARGSGS, for which the antigen binding call was “binds”. Next, SKTKSSAS: “no binding”; VKEGGDVA: “no binding”; VAGGDDGF: “no binding”. In the case of SKTKSDGV, the antigen binding call is on record as “no binding”. For YMAEGSGA, the antigen binding call is “no binding”. Next, YTERAAWA: “no binding”; VKERGAVA: “no binding”; YKARGSGA: “binds”. The result for VKARGSLA reads “binds”; that for YKARGAWA, “binds”; that for YKARGAGA, “binds”.

VKEGGSSA: the antigen binding call is on record as “no binding”. Turning to YEARNAGA, the antigen binding call is on record as “no binding”. The result for SAAGSVWY reads “no binding”; that for VKEGGDGA, “no binding”. The result for DEAGDAVV reads “no binding”; that for SRGRGAGF, “binds”.

Consider SRGRGAWF, for which the antigen binding call is reported as “binds”. Take SAGRGFGF: the antigen binding call was “no binding”. Next, AKTGDSSD: “no binding”. Consider YKAGGYSD, for which the antigen binding call is recorded as “no binding”. The result for AKGKASSD reads “no binding”; that for YARADSSD, “no binding”. The result for VKRGSSSD reads “binds”. The result for YKRGSSSD reads “binds”; that for AKAADSSD, “no binding”; that for YKAGDSSD, “binds”. Take YKRKSASD: the antigen binding call was “binds”.
